Laboratory results from PubChem BioAssay (NCATS).
Inconclusive results are not listed. Active and inactive are the calls of the source. Unless noted, calls follow the shape of the dose curve; as a rule, active = well fitted inhibition curve with a large enough effect; inconclusive = small, poorly fitted or top-dose-only effect; inactive = flat fitted curve, though single readings scatter.

Tests used:
[1] = qHTS drug screen for cell cycle checkpoint inhibitors in PARPi-resistant BRCA-mutant ovarian cancer cell lines. (AID 1963452; calls by dose curve); conditions: PEO1/OlaR viability, CellTiter-Glo luminescence, 96 h, stronger effect = lower value
How it was run: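 PEO1, PEO4 and PEO1/OlaR ovarian cancer cells, 600 per well, exposed 96 h at 37C to a dilution series. Viability read by CellTiter-Glo luminescence, normalized to DMSO and empty wells; activity summarized as Z-AUC.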

[2] = qHTS for identification of novel therapeutic agents for treatment of microphthalmiaassociated transcription factor (MiT) renal cell carcinoma (RCC) (AID 1963991); conditions: CellTiter-Glo, 48 h, stronger effect = lower value
How it was run: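 Curves over 11 concentrations were fitted to CellTiter-Glo luminescence, scaled between empty wells (0%) and DMSO (100%) viability. Cells were UOK109, UOK124 and UOK145 TFE3-fusion RCC lines at 500/well, exposed 48 hours at 37 C.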

[3] = qHTS profiling for inhibitors of Plasmodium falciparum proliferation (AID 504749); also: nearly all actives have a fitted effect of over 60% in size; also: potency is read from the fitted curve at half-maximal effect;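 as to activity, negative = inhibition: 0% = DMSO vehicle and full inhibition = artemisinin control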; conditions: P. falciparum in erythrocytes, SYBR Green DNA, 72 h
How it was run: (§1)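 P. falciparum-infected erythrocytes (0.3% parasitemia, 2.5% hematocrit) incubated with compound 72 h at 37 C, 5% CO2. Parasite DNA detected by SYBR Green after lysis, overnight at room temperature; normalised to 0.29 uM artemisinin and DMSO.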

[4] = tested on: 3D7; test: as above; conditions: P. falciparum in erythrocytes, SYBR Green DNA, 72 h; series mostly up to 28.7 µM
How it was run: as §1

[5] = tested on: 7G8; test: as above; conditions: P. falciparum in erythrocytes, SYBR Green DNA, 72 h; series mostly up to 28.7 µM
How it was run: as §1

[6] = tested on: AA1029; test: as above; conditions: P. falciparum in erythrocytes, SYBR Green DNA, 72 h; series mostly up to 28.7 µM
How it was run: as §1

[7] = measured here: PEO1 parental Z-AUC
[8] = TFE3-RCC UOK109 viability, measured here: UOK109 Z-AUC
[9] = TFE3-RCC viability, measured here: UOK124 Z-AUC
[10] = TFE3-RCC viability, measured here: UOK145 Z-AUC
[11] = at 28.7 µM (top of the series), parasite line A
[12] = at 28.7 µM (top of the series), parasite line B
[13] = at 12.8 µM (top of the series), parasite line A
[14] = at 12.8 µM (top of the series), parasite line B

| SMILES | Z-AUC [1] | Z-AUC [1, 7] | Z-AUC ([1]; measured here: PEO4 Z-AUC) | z-score [2, 8] | z-score [2, 9] | z-score [2, 10] | activity, negative = inhibition [3, 11] | activity, negative = inhibition [3, 12] | Potency [4] | Potency [5] | Potency [6] | activity, negative = inhibition [3, 13] | activity, negative = inhibition [3, 14] | Potency ([3]; parasite line A) | Potency ([3]; parasite line B) |
| --- | --- | --- | --- | --- | --- | --- | --- | --- | --- | --- | --- | --- | --- | --- | --- |
| C[C@]12C=CC(=O)C=C1CC[C@@H]1[C@@H]2C(=O)C[C@@]2(C)[C@H]1CC[C@]2(O)C(=O)CO | -0.919 (inactive) | -0.762 | -0.828 | 1.31 | 1.23 | -3.21 | 9.08% (inactive) | 14.6% (inactive) | inactive | inactive | inactive | – | – | – | – |
| Nc1nc(N)nc(-c2cc(Cl)ccc2Cl)n1 | 0.87 (inactive) | 0.667 | 0.862 | 0.0738 | 0.434 | 0.276 | -9.21% (inactive) | -1.76% (inactive) | inactive | inactive | inactive | – | – | – | – |
| O=C(O)CSCC(=O)NC1CCSC1=O (stereo not drawn) | -0.00872 (inactive) | 0.644 | 0.13 | 0.815 | 0.223 | 1.5 | – | – | – | – | – | – | – | – | – |
| CCn1cc(C(=O)O)c(=O)c2cc(F)c(N3CCNCC3)cc21 | 0.488 (inactive) | 0.343 | 0.192 | 1.12 | 2.59 | 1.26 | – | – | inactive | inactive | inactive | -24.5% (inactive) | -18% (inactive) | – | – |
| CCOC(=O)c1ccc(C#Cc2ccc3c(c2)C(C)(C)CCS3)nc1 | 1.4 (inactive) | 1.62 | 1.15 | 0.0377 | 0.696 | 0.0993 | – | -14.4% (inactive) | inactive | 12.6 µM (active) | inactive | – | – | – | – |
| COc1ncnc(NS(=O)(=O)c2ccc(N)cc2)c1OC | 1.84 (inactive) | 1.63 | 1.91 | 0.466 | 0.339 | 0.671 | -18.9% (inactive) | 11.3% (inactive) | – | inactive | inactive | – | – | – | – |
| C#CCN[C@@H]1CCc2ccccc21 | -0.484 (inactive) | -0.355 | -0.739 | 0.682 | 0.222 | 0.635 | 16.7% (inactive) | 9.12% (inactive) | inactive | inactive | inactive | – | – | – | – |
| Nc1[nH]c(=O)ncc1F | 1.66 (inactive) | 1.6 | 1.51 | 0.532 | 0.978 | 0.221 | – | – | inactive | inactive | inactive | 6.35% (inactive) | 1.39% (inactive) | – | – |
| CCC(C)(C)c1ccc(CC(C)CN2C[C@@H](C)O[C@@H](C)C2)cc1 (stereo partly drawn) | 0.498 (inactive) | 0.321 | 0.288 | 0.00856 | 0.0457 | 1.19 | -5% (inactive) | -10.4% (inactive) | – | 10 µM (active) | inactive | – | – | – | – |
| CC1=NN(c2ccccc2)C(=O)C1 | 0.285 (inactive) | 0.838 | 1.05 | -4.96 | 0.556 | -3.3 | 3.27% (inactive) | -12.4% (inactive) | inactive | inactive | inactive | – | – | – | – |
| O=c1oc2c(O)c(O)cc3c(=O)oc4c(O)c(O)cc1c4c23 | 0.559 (inactive) | 0.754 | 0.513 | 1.02 | 0.807 | 0.717 | – | – | 1 µM (active) | 2.82 µM (active) | inactive | – | – | – | – |
| O=C(O)c1cn(C2CC2)c2cc(N3CCNCC3)c(F)cc2c1=O | 0.135 (inactive) | 0.154 | 0.682 | 1.77 | 0.661 | 1.11 | – | – | inactive | 3.16 µM (active) | – | – | -28.9% (inactive) | – | – |
| CCn1cc(C(=O)O)c(=O)c2cc(F)c(N3CCN(C)CC3)cc21 | 1.22 (inactive) | 0.931 | 1.07 | 0.77 | 0.298 | 0.753 | – | -21.5% (inactive) | inactive | – | – | – | – | – | – |
| N=C(N)c1ccc(OCCCCCOc2ccc(C(=N)N)cc2)cc1 | 0.0445 (inactive) | -0.0701 | 0.016 | – | – | – | – | – | 1.58 µM (active) | 0.199 µM (active) | 1 µM (active) | – | – | 1 µM (active) | 2.24 µM (active) |
| Cc1oc(=O)oc1CN1CCN(c2cc3c(cc2F)c(=O)c(C(=O)O)c2n3C(C)S2)CC1 (stereo not drawn) | -0.572 (inactive) | -0.35 | -0.652 | 0.77 | 0.785 | 0.456 | – | – | 11.2 µM (active) | 3.98 µM (active) | 6.31 µM (active) | – | – | 11.2 µM (active) | 8.91 µM (active) |
| COc1c(N2CCNC(C)C2)c(F)cc2c(=O)c(C(=O)O)cn(C3CC3)c12 (stereo not drawn) | 0.833 (inactive) | 0.836 | 0.282 | – | – | – | -14.8% (inactive) | -1.5% (inactive) | inactive | – | – | – | – | – | – |
| OC(Cn1cncn1)(Cn1cncn1)c1ccc(F)cc1F | -0.0807 (inactive) | 0.99 | 1.12 | 0.751 | 0.906 | -0.107 | 5.43% (inactive) | – | inactive | inactive | inactive | – | – | – | – |
